Rows were chosen to be rich in hits. Some 2.4% of all compounds tested hit in one or more screens of this group.
KAT2A inh: inhibitors of human GCN5L2 histone acetyltransferase; Q92830; GCN5L2 HAT assay, ThioGlo1 CoA-SH fluorescence; Potency, µM (titrated, usually from 58.9 µM), for inactives: top-dose activity change, negative = inhibition, usual class: inhibitors; 390,000 tested, 0.21% active; AID 504327; note: % is set by controls: 0 for no effect and ±100 for the full control effect
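GCN5L2 (20 nM) in 50mM HEPES pH 7.5, 0.1mM EDTA, 0.01% Tween-20 preincubated 15 min with compounds at room temperature. Reaction started with H3(1-25) 75uM, acetyl-CoA 70uM, ThioGlo1 50uM; CoA-thiol fluorescence (Ex340/Em540) read at 0 and 20 min.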
Pol eta inh: inhibitors of human DNA polymerase eta; recombinant Pol eta, fluorescent DNA replication assay; Potency, µM (highest dose often 114 µM), for inactives: at the top dose activity change, negative = inhibition, actives largely listed as inhibitors; 390,000 tested, 1.2% active; note: % is set by controls: 0 for no effect and ±100 for the full control effect
Target sequence (Q9Y253 whole entry, looked up): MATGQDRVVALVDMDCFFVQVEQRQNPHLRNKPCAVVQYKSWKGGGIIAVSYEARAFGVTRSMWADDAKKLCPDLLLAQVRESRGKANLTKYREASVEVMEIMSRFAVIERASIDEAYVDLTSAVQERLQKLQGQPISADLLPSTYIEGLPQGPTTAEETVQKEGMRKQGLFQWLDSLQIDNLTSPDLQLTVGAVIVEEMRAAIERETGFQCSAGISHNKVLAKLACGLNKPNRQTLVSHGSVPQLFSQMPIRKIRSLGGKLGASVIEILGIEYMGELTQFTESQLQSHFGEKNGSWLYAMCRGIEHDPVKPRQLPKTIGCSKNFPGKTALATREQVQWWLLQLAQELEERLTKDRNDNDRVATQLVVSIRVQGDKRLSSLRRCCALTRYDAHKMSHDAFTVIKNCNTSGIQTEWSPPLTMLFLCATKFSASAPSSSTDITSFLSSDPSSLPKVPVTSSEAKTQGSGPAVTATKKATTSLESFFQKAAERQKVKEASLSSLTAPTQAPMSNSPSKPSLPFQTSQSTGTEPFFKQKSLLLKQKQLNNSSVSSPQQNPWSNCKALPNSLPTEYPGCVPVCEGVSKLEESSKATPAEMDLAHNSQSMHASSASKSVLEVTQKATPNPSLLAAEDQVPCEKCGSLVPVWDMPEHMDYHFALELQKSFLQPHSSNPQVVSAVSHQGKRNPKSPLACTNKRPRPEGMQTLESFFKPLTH
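Fluorescent replication assay: 50 nM final substrate added after a 15 min room-temperature compound preincubation with 10 nM enzyme. Signal taken at 0 min and again at 10 min.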
POLB inh: DNA polymerase beta (human) inhibition. P06746. Potency, µM (series often up to 114 µM), for inactives: top-dose activity change, negative = inhibition, actives largely listed as inhibitors. 340,000 tested, 1.3% active. AID 485314. Pol beta primer extension/strand displacement, fluorescence kinetic; note: % is set by controls: 0 for no effect and ±100 for the full control effect
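Pol beta (10 nM) and compounds were preincubated 15 min at room temperature, then 50 nM substrate (final) started primer extension/strand displacement. Reads were taken at 0 and 10 min; concentration-response data were fitted to a four-parameter Hill equation.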
GLS inh: blocks human kidney-isoform glutaminase activity; Potency, µM (top dose mostly 45.5 µM), for the others: at the top dose activity change, negative = inhibition, actives largely listed as inhibitors; AID 624170; 410,000 tested, 0.21% active; O94925; GLS enzymatic activity, qHTS titration; note: % is set by controls: 0 for no effect and ±100 for the full control effect
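Read-out is an Amplex red fluorescence increase coupled through glutamate oxidase and HRP, measured before and after 30 min room-temperature incubation. hKGA is in 45 mM KH2PO4 (pH 8.2) with 0.02% Tween-20; glutamine added as 1mM solution.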
POLI inh: DNA polymerase iota (human) inhibition; Q9UNA4; Pol iota fluorescent replication assay, 10 min; Potency, µM (doses to about 115 µM), inactives show at the highest dose activity, negative = inhibition, actives largely listed as inhibitors; 390,000 tested, 1% active
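Fluorescent replication assay read twice, at 0 min and 10 min after adding 50 nM (final) substrate. Enzyme (10 nM) and compounds were first incubated 15 min at room temperature; enzyme-free buffer wells were negative controls.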
Pol kappa inh: DNA polymerase kappa (human) inhibition; purified Pol kappa, fluorescent DNA synthesis assay, 10 min; Potency, µM (highest dose often 107 µM), without a hit: top-dose activity, negative = inhibition, hits mostly inhibitors; 400,000 tested, 0.53% active; AID 588579; note: % is set by controls: 0 for no effect and ±100 for the full control effect
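Enzyme at 10 nM met test compounds for 15 min at room temperature. Substrate addition (50 nM final) began the reaction, which was monitored by fluorescence at 0 and 10 min.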
* marks the source's active call; other numbers are inactive results; ? = inconclusive; nt = no result given; [ ] = remark or other dose. Calls come from the whole dose curve; as a rule, active = well fitted inhibition curve with a large enough effect; inconclusive = small, poorly fitted or top-dose-only effect, or another doubt; inactive = no such curve, though single readings can be large or run the other way. Potency is the fitted concentration of half-maximal effect.

SMILES	KAT2A inh	Pol eta inh	POLB inh	GLS inh	POLI inh	Pol kappa inh
CCSc1nnc(NC(=O)C2Cc3ccccc3CN2C(=O)c2ccco2)s1 (stereo unspecified)	-2.4%	28.2µM*	22.4µM*	5.0%	?	?
S=C(NCCCN(Cc1ccc(Cl)cc1)c1ccc(Br)cn1)NCc1ccc2nc[nH]c2c1	nt	nt	nt	nt	-11.0%	-9.3%
CCCOCc1cc(CN2CCN(c3cccc(Cl)c3)CC2)c(O)c2ncccc12	-12.9%	-17.2%	23.5%	0.8%	-21.6%	0.0%
COc1ccc(CNC(=O)C2CCCCN2S(=O)(=O)c2ccc(F)cc2)cc1 (stereo unspecified)	-5.7%	-12.7%	-0.1%	8.1%	3.2%	-7.2%
O=C(Nc1ccc2oc(-c3ccc(Cl)c(Cl)c3)nc2c1)c1ncn[nH]1	-3.3%	?	11.2µM*	3.2%	?	?
Nn1cnnc1N/N=C/c1ccc(Cl)cc1Cl	-23.9%	-7.9%	-3.1%	17.1%	11.2µM*	0.8%
COc1ccccc1OC(C)C(=O)Nc1cccc(-c2nc3ccccc3o2)c1 (stereo unspecified)	-11.9%	?	50.1µM*	-7.2%	89.1µM*	?
O=C(O)c1cc(N/N=C/c2ccc(OCc3ccccc3)cc2)ccc1Cl	?	-17.3%	50.1µM*	-22.2%	106.7%	-19.0%
O=C(N/N=C/c1c(O)ccc2ccccc12)c1cccnc1	-8.2%	-16.8%	-5.0%	9.0%	8.4%	-8.9%
Cc1nc(-c2ccc(O)c(O)c2)cs1	-6.6%[0.501 µM]	-20.6%	?	11.2µM*	6.3%	-4.1%
C=CCn1c(SCC(C)=O)nc2scc(-c3ccco3)c2c1=O	?	39.8µM*	10µM*	-4.6%	?	?
Nc1nc(N)c2c(n1)CN(Cc1ccc(Cl)cc1)C2	nt	-24.6%	nt	11.2µM*	nt	nt
CCCCCC/C=C/c1ccc(OC)c(C2C3C=CCC(C)C3C(=O)N2Cc2ccccc2)c1 (stereo unspecified)	nt	nt	nt	nt	17.8%	-1.5%
CCc1ccc(-c2csc(NC(=O)C3CC(=O)N(c4ccc5c(c4)OCCO5)C3)n2)cc1 (stereo unspecified)	-12.5%	-18.2%	?	-3.2%	89.1µM*	-29.3%
O=C(/C=C\c1ccco1)Nc1nc(-c2ccc3ccccc3c2)cs1	-18.0%	-8.8%	11.9%[57.1 µM]	5.3%	-2.1%	-14.7%
COc1cccc(CN2Cc3cccc4c3[C@H](C=CC4)CC2=O)c1	nt	nt	nt	nt	-11.6%	-19.4%
COC(=O)c1ccccc1NC(=O)/C=C/c1ccco1	22.3%	17.8µM*	-26.2%	5.2%	?	0.0%
O=C(O)[C@H](O)[C@@H](O)[C@H](O)[C@H](O)CO	34.1%	nt	nt	1.8%	nt	-9.4%[60.1 µM]
Cc1ccccc1NC(=O)CSc1nnc(-c2ccco2)c(-c2ccco2)n1	?	50.1µM*	14.1µM*	-26.6%	10µM*	31.6µM*
Cc1ccc(S(=O)(=O)N2CCc3cc(C(=O)NCCc4ccccc4)ccc32)cc1	-7.2%	-16.5%	15.2%	-7.2%	?	-19.1%
O=C(CCl)N(Cc1cc(=O)[nH]c2ccccc12)c1ccccc1	3.0%	50.1µM*	29.2%	0.0%	?	-2.5%
Cc1ccc(-c2cn3c(n2)sc2cc(C(=O)NC4CCCc5ccccc54)ccc23)cc1 (stereo unspecified)	-2.1%	-9.3%	-18.5%	5.6%	-19.4%	-3.1%
COc1[nH]c(/N=C/c2ccco2)c(C#N)c1C#N	nt	nt	nt	nt	70.8µM*	-5.2%
CC(Oc1ccc(F)cc1)C(=O)Nc1cccc(-c2nn[nH]n2)c1 (stereo unspecified)	-19.0%	44.7µM*	-1.4%	-2.5%	44.7µM*	-23.2%
Cc1cc(C)nc(NC(=O)c2ccc([N+](=O)[O-])o2)n1	-5.0%	?	-27.4%	0.0%	70.8µM*	-33.9%
Cc1ccc(NC(=O)c2nc(-c3ccncc3)no2)c(Cl)c1	0.0%	9.0%	21.5%	-1.5%	-15.7%	-4.2%
Cc1cc(-c2nnc(SCC(=O)c3ccc4c(c3)OCCO4)o2)no1	-2.3%	-12.7%	39.8µM*	12.6%	54.1%	-6.8%
CCOC(=O)CN1C(=O)S/C(=C/c2ccc(N3CCCCC3)o2)C1=O	-2.1%	-21.9%	45.6%	-13.5%	12.8%	0.0%
CCOC(=O)c1c(C)[nH]c(C)c1S(=O)(=O)N(C)CC(=O)Nc1cc(Cl)ccc1OC	3.9%	-9.7%	-19.0%	-15.7%	-13.9%	-4.5%
CNc1ccc(/C=C/c2ccnc3ccccc23)cc1	nt	nt	nt	nt	22.1%	5.5%
